Unmarked numbers belong to inactive results. How the calls were made is not given here.

This experiment in a line: S. typhi GFP reporter counter-screen inhibition, late-stage follow-up, counter-screen for PhoP regulon inhibitor project, round 4, purified and synthesized compounds (AID 449734). The following applies: fluorescence, 4 h; series mostly up to 150 µM; inhibition: at the top concentration. (A counterscreen serves to expose hits that act by an unwanted route or on another target.)
With `S=C(NCc1ccc(Cl)cc1)Nc1ccccc1Br`, the “inhibition” value is 16.4%.

For `S=C(NCc1ccc(Cl)cc1)Nc1ccncn1`, the “inhibition” value was 14.1%.

Regarding `S=C(NCc1ccc(Cl)cc1)NC1CCOCC1`, the “inhibition” value was -9.07%.

As to `FC(F)(F)c1ccc(NC(=S)NCc2ccc(Cl)cc2)cc1`, the “inhibition” value is -2.86%.

For `O=C(Nc1ccc(Cl)cc1)N1CCN(Cc2ccccc2F)C1`, the “inhibition” value is 3.54%.

With `FC(F)(F)c1ccccc1NC(=S)NCc1ccc(Cl)cc1`, the “inhibition” value was -7.95%.

Take `COc1cccc(CNC(=S)Nc2ccncc2)c1`: the “inhibition” value was -2.42%.

For `N#Cc1ccc(CN2CCCN(C(=O)Nc3ccc(Cl)cc3)C2)cc1`, the “inhibition” value is -2.57%.

For `O=C(NC1CCCCC1)N1CCCN(Cc2ccccc2F)C1`, the “inhibition” value was 6.2%.

In the case of `S=C(NCc1ccccc1)NCc1ccc(Cl)cc1`, the “inhibition” value was -13.1%.

On to `S=C(NCc1ccc(Cl)cc1)NN1CCOCC1`, for which the “inhibition” value is 12.6%.

For `O=C(Nc1ccc(Cl)cc1)N1CCCN(Cc2cccc(F)c2)C1`, the “inhibition” value is 19.6%.

Regarding `Cc1ccccc1NC(=O)N1CCCN(Cc2ccccc2F)C1`, the “inhibition” value was -6.81%.

For `S=C(NCc1ccc(Cl)cc1)Nc1cccc(Br)c1`, the “inhibition” value is -14.7%.

As to `CN1CCN(C(=S)NCc2ccc(Cl)cc2)CC1`, the “inhibition” value is 8.07%.

For the molecule `S=C(NCc1ccc(Cl)cc1)Nc1ccccc1I`, the “inhibition” value was 12.1%.

`S=C(NCc1ccc(Cl)cc1)Nc1ccccn1`: the “inhibition” value was 13.4%.

With `S=C(NCc1ccc(Cl)cc1)NC1CCCCC1`, the “inhibition” value was 7.75%.

As for `O=C(Nc1ccc(Cl)cc1)N1CCCN(Cc2cccc(Br)c2)C1`, the “inhibition” value is -5.63%.

For `S=C(NCc1ccc(Cl)cc1)Nc1ccc(I)cc1`, the “inhibition” value was 11%.

Usually inhibition stands for the drop in the measured response relative to a control, in per cent.

For the origin of these results see PubChem BioAssay AID449734 (Southern Research Specialized Biocontainment Screening …, 2010).
